Residue numbers refer to the chain shown, from its start.
Key:
Test in all cases: yeast three-hybrid, YBZ-1, SC-Leu-His + 0.5 mM 3-AT, 4 days
Details in all cases: tags: N-Gal4 AD-HA kept; label: inside an RPR1-promoter hybrid RNA with tandem MS2 sites; ssRNA
PUM1 PUF domain R8-RKK = PUM1 PUF domain R8-RKK (Homo sapiens, UniProt Q14671 828-1176, N1122R;Y1123K;Q1126K)
Summary of the method: (§1)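 A centromeric plasmid in strain YBZ-1 co-expressed Pumilio-1 PUF domain libraries, randomized at the three base-contacting residues of each repeat, with matching RNA elements; the strain carries a LexA–MS2 coat fusion and a HIS3 reporter. After four days on SC-Leu (input) or SC-Leu-His + 0.5 mM 3-AT (selection), the repeat regions were PCR-amplified and Illumina-sequenced. The interaction score is the log change in variant frequency from input to selection, using log2 and a pseudocount of 1 where absent.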

PUM1 PUF domain R8-LYK = PUM1 PUF domain R8-LYK (Homo sapiens, UniProt Q14671 828-1176, N1122L;Q1126K)
Summary of the method: as §1

PUM1 PUF domain R8-HYP = PUM1 PUF domain R8-HYP (Homo sapiens, UniProt Q14671 828-1176, N1122H;Q1126P)
Summary of the method: as §1

PUM1 PUF domain R5-GWS = PUM1 PUF domain R5-GWS (Homo sapiens, UniProt Q14671 828-1176, C1007G;R1008W;Q1011S)
Summary of the method: as §1

PUM1 PUF domain R6-VFS = biological target: T1, PUM1 PUF domain R6-VFS (Homo sapiens, UniProt Q14671 828-1176, N1043V;Y1044F;Q1047S)
T1 sequence: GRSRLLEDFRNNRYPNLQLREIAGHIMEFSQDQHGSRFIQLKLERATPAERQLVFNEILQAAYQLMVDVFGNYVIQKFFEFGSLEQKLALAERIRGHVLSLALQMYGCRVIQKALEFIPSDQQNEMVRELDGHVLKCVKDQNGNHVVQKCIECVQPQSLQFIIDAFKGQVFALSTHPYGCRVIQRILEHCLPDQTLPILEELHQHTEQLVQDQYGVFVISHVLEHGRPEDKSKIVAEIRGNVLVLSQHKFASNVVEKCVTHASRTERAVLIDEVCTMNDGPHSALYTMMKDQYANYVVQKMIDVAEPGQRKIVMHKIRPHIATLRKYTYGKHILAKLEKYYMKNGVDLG
Summary of the method: as §1

PUM1 PUF domain R6-CFY = biological target: T2, PUM1 PUF domain R6-CFY (Homo sapiens, UniProt Q14671 828-1176, N1043C;Y1044F;Q1047Y)
T2 sequence: T1 sequence with V216C, S220Y
Summary of the method: as §1

PUM1 PUF domain R5-DFA = PUM1 PUF domain R5-DFA (Homo sapiens, UniProt Q14671 828-1176, C1007D;R1008F;Q1011A)
Summary of the method: as §1

PUM1 PUF domain R3-FSS = PUM1 PUF domain R3-FSS (Homo sapiens, UniProt Q14671 828-1176, C935F;R936S;Q939S)
Summary of the method: as §1

PUM1 PUF domain R7-TVA = PUM1 PUF domain R7-TVA (Homo sapiens, UniProt Q14671 828-1176, S1079T;N1080V;E1083A)
Summary of the method: as §1

PUM1 PUF domain R7-RTL = PUM1 PUF domain R7-RTL (Homo sapiens, UniProt Q14671 828-1176, S1079R;N1080T;E1083L)
Summary of the method: as §1

PUM1 PUF domain R7-RRA = PUM1 PUF domain R7-RRA (Homo sapiens, UniProt Q14671 828-1176, S1079R;N1080R;E1083A)
Summary of the method: as §1

PUM1 PUF domain R3-MWG = PUM1 PUF domain R3-MWG (Homo sapiens, UniProt Q14671 828-1176, C935M;R936W;Q939G)
Summary of the method: as §1

PUM1 PUF domain R3-RRR = PUM1 PUF domain R3-RRR (Homo sapiens, UniProt Q14671 828-1176, C935R;Q939R)
Summary of the method: as §1

PUM1 PUF domain R2-CFP = PUM1 PUF domain R2-CFP (Homo sapiens, UniProt Q14671 828-1176, N899C;Y900F;Q903P)
Summary of the method: as §1

PUM1 PUF domain R5-KGL = PUM1 PUF domain R5-KGL (Homo sapiens, UniProt Q14671 828-1176, C1007K;R1008G;Q1011L)
Summary of the method: as §1

PUM1 PUF domain R1-RGI = PUM1 PUF domain R1-RGI (Homo sapiens, UniProt Q14671 828-1176, S863R;R864G;Q867I)
Summary of the method: as §1

PUM1 PUF domain R1-CWR = PUM1 PUF domain R1-CWR (Homo sapiens, UniProt Q14671 828-1176, S863C;R864W;Q867R)
Summary of the method: as §1

PUM1 PUF domain R4-THP = PUM1 PUF domain R4-THP (Homo sapiens, UniProt Q14671 828-1176, N971T;Q975P)
Summary of the method: as §1

PUM1 PUF domain R6-AYQ = biological target: T3, PUM1 PUF domain R6-AYQ (Homo sapiens, UniProt Q14671 828-1176, N1043A)
T3 sequence: T1 sequence with V216A, F217Y, S220Q
Summary of the method: as §1

Sequence of PUM1 PUF domain R8-HYP (Q14671 828-1176 N1122H/Q1126P): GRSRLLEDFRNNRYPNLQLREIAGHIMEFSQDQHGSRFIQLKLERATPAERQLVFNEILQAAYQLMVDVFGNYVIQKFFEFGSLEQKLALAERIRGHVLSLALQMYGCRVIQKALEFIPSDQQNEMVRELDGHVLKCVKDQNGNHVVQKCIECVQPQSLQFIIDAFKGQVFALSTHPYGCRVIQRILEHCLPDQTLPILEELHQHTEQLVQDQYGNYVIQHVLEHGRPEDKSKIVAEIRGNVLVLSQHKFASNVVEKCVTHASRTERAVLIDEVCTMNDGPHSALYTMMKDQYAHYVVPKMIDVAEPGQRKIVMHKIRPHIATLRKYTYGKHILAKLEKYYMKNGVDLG
Sequence of PUM1 PUF domain R3-RRR (Q14671 828-1176 C935R/Q939R): as the sequence (Q14671 828-1176 N1122H/Q1126P) above, with C108R, Q112R, H295N, P299Q counted along it

For “GGCUAGAACUAGUGGAUCCCCCGGCGCCCGGCGGCUCGAGCCCGGGUAAGCGUAAAUAGUCUGCAUGCCGCCGGGCGCCAUGCCUGCAGGUCGACUCUAGAAAACAUG”, the binding signal (PUM1 PUF domain R8-RKK) was 4.27 log2 enrichment (interaction score), the binding signal (PUM1 PUF domain R8-LYK) was 5.14 log2 enrichment (interaction score) and the binding signal (PUM1 PUF domain R8-HYP) was 5.46 log2 enrichment (interaction score).
In the case of “GGCUAGAACUAGUGGAUCCCCCGGCGCCCGGCGGCUCGAGCCCGGGUAAGUGUAAAUAGUCUGCAUGCCGCCGGGCGCCAUGCCUGCAGGUCGACUCUAGAAAACAUG”, the binding signal (PUM1 PUF domain R8-RKK) is reported as 4.25 log2 enrichment (interaction score), the binding signal (PUM1 PUF domain R5-GWS) is reported as 4.65 log2 enrichment (interaction score) and the binding signal (PUM1 PUF domain R6-VFS) is reported as 2.71 log2 enrichment (interaction score). For the same sequence, the binding signal (PUM1 PUF domain R8-LYK) was 5.28 log2 enrichment (interaction score), the binding signal (PUM1 PUF domain R6-CFY) was 2.39 log2 enrichment (interaction score) and the binding signal (PUM1 PUF domain R5-DFA) was 4.36 log2 enrichment (interaction score).
In the case of “GGCUAGAACUAGUGGAUCCCCCGGCGCCCGGCGGCUCGAGCCCGGGUAAGUGUAAGUAGUCUGCAUGCCGCCGGGCGCCAUGCCUGCAGGUCGACUCUAGAAAACAUG”, the binding signal (PUM1 PUF domain R3-FSS) is reported as 2.46 log2 enrichment (interaction score).
In the case of “GGCUAGAACUAGUGGAUCCCCCGGCGCCCGGCGGCUCGAGCCCGGGUAAGUUUAAAUAGUCUGCAUGCCGCCGGGCGCCAUGCCUGCAGGUCGACUCUAGAAAACAUG”, the binding signal (PUM1 PUF domain R7-TVA) is reported as 3.46 log2 enrichment (interaction score), the binding signal (PUM1 PUF domain R7-RTL) is reported as 3.26 log2 enrichment (interaction score) and the binding signal (PUM1 PUF domain R7-RRA) is reported as 3.23 log2 enrichment (interaction score).
In the case of “GGCUAGAACUAGUGGAUCCCCCGGCGCCCGGCGGCUCGAGCCCGGGUAAGUGUAAUUAGUCUGCAUGCCGCCGGGCGCCAUGCCUGCAGGUCGACUCUAGAAAACAUG”, the binding signal (PUM1 PUF domain R3-MWG) is reported as 3.86 log2 enrichment (interaction score) and the binding signal (PUM1 PUF domain R3-RRR) is reported as 3.73 log2 enrichment (interaction score).
In the case of “GGCUAGAACUAGUGGAUCCCCCGGCGCCCGGCGGCUCGAGCCCGGGUAAGUGUAAAAAGUCUGCAUGCCGCCGGGCGCCAUGCCUGCAGGUCGACUCUAGAAAACAUG”, the binding signal (PUM1 PUF domain R2-CFP) is reported as 10.2 log2 enrichment (interaction score).
In the case of “GGCUAGAACUAGUGGAUCCCCCGGCGCCCGGCGGCUCGAGCCCGGGUAAGUGUCAAUAGUCUGCAUGCCGCCGGGCGCCAUGCCUGCAGGUCGACUCUAGAAAACAUG”, the binding signal (PUM1 PUF domain R5-KGL) is reported as 3.86 log2 enrichment (interaction score).
For “GGCUAGAACUAGUGGAUCCCCCGGCGCCCGGCGGCUCGAGCCCGGGUAAGUGUAAAUCGUCUGCAUGCCGCCGGGCGCCAUGCCUGCAGGUCGACUCUAGAAAACAUG”, the binding signal (PUM1 PUF domain R1-RGI) was 2.06 log2 enrichment (interaction score) and the binding signal (PUM1 PUF domain R1-CWR) was 6.18 log2 enrichment (interaction score).
“GGCUAGAACUAGUGGAUCCCCCGGCGCCCGGCGGCUCGAGCCCGGGUAAGUGUAAAUUGUCUGCAUGCCGCCGGGCGCCAUGCCUGCAGGUCGACUCUAGAAAACAUG” was tested, and the binding signal (PUM1 PUF domain R1-RGI) was 1.53 log2 enrichment (interaction score).
“GGCUAGAACUAGUGGAUCCCCCGGCGCCCGGCGGCUCGAGCCCGGGUAAGUGUAUAUAGUCUGCAUGCCGCCGGGCGCCAUGCCUGCAGGUCGACUCUAGAAAACAUG” was tested, and the binding signal (PUM1 PUF domain R4-THP) was 2.79 log2 enrichment (interaction score).
“GGCUAGAACUAGUGGAUCCCCCGGCGCCCGGCGGCUCGAGCCCGGGUAAGUGAAAAUAGUCUGCAUGCCGCCGGGCGCCAUGCCUGCAGGUCGACUCUAGAAAACAUG” was tested, and the binding signal (PUM1 PUF domain R6-CFY) was 1.54 log2 enrichment (interaction score) and the binding signal (PUM1 PUF domain R6-AYQ) was 4.26 log2 enrichment (interaction score).
With “GGCUAGAACUAGUGGAUCCCCCGGCGCCCGGCGGCUCGAGCCCGGGUAAGUGUAAAUGGUCUGCAUGCCGCCGGGCGCCAUGCCUGCAGGUCGACUCUAGAAAACAUG” the binding signal (PUM1 PUF domain R1-CWR) was 1.23 log2 enrichment (interaction score).
For “GGCUAGAACUAGUGGAUCCCCCGGCGCCCGGCGGCUCGAGCCCGGGUAAGUCUAAAUAGUCUGCAUGCCGCCGGGCGCCAUGCCUGCAGGUCGACUCUAGAAAACAUG”, the binding signal (PUM1 PUF domain R7-RRA) was 5.23 log2 enrichment (interaction score).
“GGCUAGAACUAGUGGAUCCCCCGGCGCCCGGCGGCUCGAGCCCGGGUAAGGGUAAAUAGUCUGCAUGCCGCCGGGCGCCAUGCCUGCAGGUCGACUCUAGAAAACAUG” was tested, and the binding signal (PUM1 PUF domain R8-HYP) was 2.77 log2 enrichment (interaction score).

Reference: publication PMC8384837, “Expanding the binding specificity for RNA recognition by a PUF domain”
